# Laboratory results published in PubChem BioAssay (Tox21).
# Results filed as inconclusive are left out. A call without a number means that no potency is given here. The source made the active and inactive calls. The call rests on the fitted dose curve; in most records, active means well fitted activation curve with a large enough effect in the repeat runs; inconclusive means weak or mixed curves; inactive means flat fitted curve, though single readings scatter.
# Biological target: Nuclear receptor subfamily 1 group I member 2 (Homo sapiens) (UniProt O75469)
# Assay: Human pregnane X receptor (PXR) activation by small molecules, qHTS assay (AID 1346985); further: nearly all actives have a fitted effect of over 40% in size
# Conditions: DPX-2 HepG2 CYP3A4-luciferase, 24 h; series mostly up to 38.3 µM
# From the text: National Center for Advancing Translational Sciences [NCATS]
# NIH Chemical Genomics Center [NCGC]
# U.S. Environmental Protection Agency [EPA]
# National Institutes of Environmental Health Sciences [NIEHS]
# National Toxicology Program [NTP]
# The Pregnane X receptor (PXR), a ligand activated nuclear receptor plays a critical role in the regulation of genes involved in drug metabolism and transporters. Activation of PXR may be involved in the unwanted adverse drug-drug interactions. […] Therefore, identification of compounds with the potential for PXR activation can be of importance in improving the efficacy of drugs with less toxicity and avoiding drug-drug interactions.
# DPX-2 (Puracyp, Inc.) cell lines, used for screening against human PXR activation has HepG2 cells co-transfected with a PXR response element and a luciferase construct containing CYP3A4 promoter. Increase in luciferase activity can be used to identify the compounds that activate the PXR pathway.
# DPX-2 cells were dispensed at 2,000 cells per well in 5uL of assay medium into white, solid-bottom 1536-well plates using a Multidrop Combi dispenser (Thermo Scientific). The assay plates were incubated at 37C for 5hr before transferring 23nL of test compounds dissolved in DMSO and positive control via Pintool station (Wako). The assay plates were incubated at 37C for 24hr. Then 5ul One-Glo assay reagent (Promega) was added to each plate by a Flying Reagent Dispenser (FRD, Aurora Discovery) and following 30 min incubation at room temperature, luciferase activity was quantified on a ViewLux plate reader (Perkin Elmer).
# Potency means the concentration at half of the fitted maximal effect.
row,Structure (SMILES),Potency
1,O=C(CCN1CCN2CCCC2C1)N1c2ccccc2Sc2ccc(Cl)cc21 (stereo not given),12.6 µM (active)
2,Cc1nc2ccccc2n1Cc1ccc(Cl)cc1,inactive
3,COc1ccccc1OC(=O)Oc1ccccc1OC,inactive
4,O=C1[C@H](CC[C@H](O)c2ccc(F)cc2)[C@@H](c2ccc(O)cc2)N1c1ccc(F)cc1,inactive
5,NC(=S)N/N=C/c1cccnc1,inactive
6,O=C(O)Cn1c(C(=O)Nc2nc(-c3ccccc3Cl)cs2)cc2ccccc21,inactive
7,CN(c1nccc(=O)[nH]1)C1CCN(c2nc3ccccc3n2Cc2ccc(F)cc2)CC1,inactive
8,CN1CCC[C@@H]1c1cccnc1,inactive
9,c1ccc(-c2nc[nH]c2-c2ccccc2)cc1,inactive
10,C[C@H](CCC(=O)O)[C@H]1CC[C@H]2[C@@H]3[C@H](O)C[C@@H]4C[C@H](O)CC[C@]4(C)[C@H]3CC[C@]12C,inactive
11,COc1ccc2[nH]c(S(=O)Cc3ncc(C)c(OC)c3C)nc2n1 (stereo not given),25.1 µM (active)
12,Cc1ccc(C(=O)C(C)CN2CCCCC2)cc1 (stereo not given),inactive
13,CC(=O)NCCCS(=O)(=O)O,inactive
14,CC1(C)CCC(C)(C)c2cc(NC(=O)c3ccc(C(=O)O)cc3)ccc21,inactive
15,Nc1nc(N)c(-c2ccccc2)s1,inactive
16,CN(C)CC[C@@H](c1ccc(Br)cc1)c1ccccn1,inactive
17,O=C(c1ccccc1)c1ccc2n1CCC2C(=O)O (stereo not given),inactive
18,Cn1c(NCCN(CCO)CCCc2ccc([N+](=O)[O-])cc2)cc(=O)n(C)c1=O,inactive
19,c1ccc(OCc2ccc(CCCN3CCOCC3)cc2)cc1,inactive
20,O=C(O)[C@@H]1[C@H]2C[C@H]3c4[nH]c5ccccc5c4CCN3C[C@@H]2CC[C@@H]1O,inactive

row,Structure (SMILES),Potency
1,Cc1cc(CC(=O)O)c(C)n1-c1ccc(Cl)cc1,inactive
2,NC(N)=NN=C(/C=C/c1ccc([N+](=O)[O-])o1)/C=C/c1ccc([N+](=O)[O-])o1,inactive
3,Cn1c(=O)c2c(ncn2CC(O)CO)n(C)c1=O (stereo not given),inactive
4,CC1(C)[C@H]2CC[C@]1(C)[C@H](O)C2,inactive
5,CC(Cc1cccc(C(F)(F)F)c1)NCCOC(=O)c1ccccc1 (stereo not given),inactive
6,Cl/C(=C\n1cncn1)c1ccc(Cl)cc1Cl,inactive
7,CCN(CC)C(C)CN1c2ccccc2Sc2ccccc21 (stereo not given),inactive
8,CCOc1cc(OCC)c(C(=O)CCC(=O)O)cc1OCC,inactive
9,CCCCc1cc2ccccc2c(OCCN(C)C)n1,inactive
10,CC(C(=O)O)c1ccc(C(=O)c2ccccc2)s1 (stereo not given),inactive
11,CN1CCC(=C2c3ccccc3CCc3sccc32)CC1,inactive
12,CCN(CC)CCc1nc(-c2ccccc2)no1,inactive
13,CC(C)NCC(O)c1cc(O)cc(O)c1 (stereo not given),inactive
14,CC(C(=O)O)c1ccc(-c2ccccc2)c(F)c1 (stereo not given),inactive
15,NC(N)=N/N=C/c1c(Cl)cccc1Cl,inactive
16,CCOC(=S)SSC(=S)OCC,inactive
17,Oc1ccc(C(O)CNCCCCCCNCC(O)c2ccc(O)c(O)c2)cc1O (stereo not given),inactive
18,NC[C@H]1O[C@H](O[C@H]2[C@H](O)[C@@H](O[C@H]3O[C@H](CO)[C@@H](O)[C@H](N)[C@H]3O)[C@H](N)C[C@@H]2N)[C@H](O)[C@@H](O)[C@@H]1O,inactive
19,CC(=O)O[C@H]1C[C@@H]2CC[C@@H]3[C@H](CC[C@@]4(C)[C@H]3C[C@H]([N+]3(C)CCCCC3)[C@@H]4OC(C)=O)[C@@]2(C)C[C@@H]1N1CCCCC1,inactive
20,CCN(CC)CCOc1ccc2c(c1)C(=O)c1cc(OCCN(CC)CC)ccc1-2,inactive
